BJeLR viability: BJeLR cell viability loss, primary screen, luminescence, CellTiterGlo ATP; actives 0.64% (n = 30,000); BJeLR fibroblasts viability, 48 h; HRASV12, hTERT and SV40 LT/ST transformed; viability loss activity score, % (concentration not given with the values); in the data active = viability loss activity score above about 50%;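 also: higher score means fewer live cells and less ATP luminescence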
A1 inhib: inducers of caspase activity in MEF A1-2A-BIM cells, primary screen, A1 inhibitor project, cell-based, CaspaseGlo luminescence | caspase-Glo luminescence, 3 h; percent of clofoctol signal, DMSO as zero | caspase activation, % (concentration not given with the values) | actives 0.51% (n = 21,000);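 active = most replicate scores above 10, or exactly half above 10 with mean activity above 10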;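 also: effector caspase 3 and 7 activity cleaving a DEVD luciferin substrate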
* marks the source's active call; other numbers are inactive results; · = not tested or not shown. A selection: hits, their analogues and other compounds. The true share with any hit is near 0.89%.

SMILES	BJeLR viability	A1 inhib
CCSc1nc2ccccc2c(=O)n1-c1cccc(OC)c1	0.4	0.3
COCc1cc(OC(=O)N(C)C)nc(COc2ccc(Cl)cc2)n1	4.0	0.9
Cc1[nH]c2ccccc2c1CCNCC(C)(C)C	-7.5	-0.4
CCN1C[C@]2(C)CC[C@H](OC)[C@@]34C2[C@H](O)C([C@@H]13)[C@@]1(OC)C[C@H](OC)[C@H]2C[C@@H]4[C@@H]1[C@H]2O	3.1	0.2
CC1(C)C(C(=O)Nc2nccs2)C1(C)C	-3.6	0.1
N#CC(c1ccccc1)c1ccccc1	-5.9	-0.2
COc1ccc(CC2C(=O)OCC2Cc2ccc3c(c2)OCO3)cc1OC (stereo not drawn)	-4.2	0.2
CC(C)N(C(=O)SCC(Cl)=C(Cl)Cl)C(C)C	10.7	0.7
CCCc1nc(-c2ccccn2)nc(OC(=O)N(C)C)c1Cc1c(F)cccc1Cl	-4.1	-0.2
OC[C@H]1O[C@@H](n2cnc3cc(Cl)c(Cl)cc32)C(O)[C@H]1O (stereo partly drawn)	-4.3	4.3
CC1=CC2OC3[C@H](O)C[C@@](C)([C@]34CO4)[C@@]2(CO)[C@H](O)C1=O (stereo partly drawn)	73.9*	2.9
CC1=CC2/C=C(\C)CCC(O)C(O)/C=C/C(=O)C23C(=O)NC(CC(C)C)C3C1C (stereo not drawn)	95.6*	77.1*
CCN(CC)CCc1c(C)c2ccc(O)cc2oc1=O	-1.3	2.1
N#Cc1c(/N=C/c2cc(Br)ccc2O)sc2c1C1CCN2CC1	-2.4	·
Cc1nc(-c2ccccc2)nc(OC(=O)N(C)C)c1Oc1cccc(C(F)(F)F)c1	3.4	0.0
CCC(C)(O)C(=O)O[C@H]1C(=O)O[C@@H]2C[C@H]3C(C)=CC(=O)[C@@H](O)[C@]3(C)[C@H]3[C@@]4(O)OC[C@]32[C@@H]1[C@@H](C)[C@H]4O (stereo partly drawn)	113.6*	8.9
COc1ccc2c(c1OC)C(=O)O[C@H]2[C@@H]1c2cc3c(cc2CCN1C)OCO3	1.3	-0.5
CC1(C)C(=O)C=C[C@@]2(C)C1C(=O)C(=O)[C@]1(C)C2CC[C@@]2(C)[C@H](c3ccoc3)C[C@H]3O[C@]321 (stereo partly drawn)	27.3	-1.1
O=C(CC[N+](=O)[O-])OC[C@H]1O[C@@H](O)[C@H](OC(=O)CC[N+](=O)[O-])[C@@H](OC(=O)CC[N+](=O)[O-])[C@@H]1OC(=O)CC[N+](=O)[O-]	2.3	-0.6
CC1(C)C(C(=O)Nc2ccc(S(=O)(=O)c3ccc(NC(=O)C4C(C)(C)C4(C)C)cc3)cc2)C1(C)C	2.0	-0.2
CC(O)CN1CC2CC(C1)c1cccc(=O)n1C2 (stereo not drawn)	-1.5	0.7
CN(C(=O)c1ccc(Cl)cc1)c1ccc(Cl)cc1C(=O)c1ccccc1	1.6	-0.2
C[CH2][Hg][S]c1ccccc1C(=O)O	141.9*	2.0
CC[C@@]1(O)C(=O)OCc2c1cc1n(c2=O)Cc2cc3c(O)cccc3nc2-1	106.7*	1.1
Cc1ccc(-c2nc(Cn3cc(C=C4C(=O)N(C)C(=O)N(C)C4=O)c4ccccc43)no2)cc1	-2.1	·
SMILES	BJeLR viability	A1 inhib
CCCC12CNCC(C)(CNC1)C2=O	-1.2	-0.4
Cc1ccccc1CN1CCN(C(C)C)CC1	-3.2	0.1
COC1CC(OC2CCC3(C)C(CCC4C3CCC3(C)C(C5=CC(=O)OC5)C(OC(C)=O)CC43O)C2)OC(C)C1OC1OC(COC2OC(CO)C(O)C(O)C2O)C(O)C(O)C1O (stereo not drawn)	96.0*	0.1
CN[C@@H]1C[C@@]2(C)O[C@@H]([C@@H]1OC)n1c3ccccc3c3c4c(c5c6ccccc6n2c5c31)C(=O)NC4	126.7*	83.8*
C[C@@H]1C[C@@H]([C@H](O)CC2CC(=O)NC(=O)C2)C(=O)[C@@H](C)C1	61.4*	5.1
O=C1NC(=O)C(=Cc2cn(Cc3ccccc3)c3ccccc23)C(=O)N1	5.1	32.8*
CC(/C=C/[C@@]1(C)[C@H](C)CCC(=O)[C@@H]1C)=C\Cc1c(O)c(Cl)c(C)c(C=O)c1O	25.9	-1.1
C=CC1CN2CCC3(C(=O)Nc4ccccc43)C2CC1/C(=C/OC)C(=O)OC (stereo not drawn)	0.4	0.7
CCOC(=O)C1=C(CN2CC=C(c3ccccc3)CC2)NC(=O)NC1c1ccc(OC)cc1 (stereo not drawn)	-2.6	0.0
C[C@@H]1CC([C@H](O)CC2CC(=O)NC(=O)C2)C(=O)[C@@H](C)C1 (stereo partly drawn)	86.8*	4.2
CC(=O)OC[C@]12CCC(C)=C[C@H]1O[C@@H]1[C@H](O)[C@@H](OC(C)=O)[C@@]2(C)[C@]12CO2	122.4*	15.8*
NC1=C(C(=O)OCc2ccccc2)C2(C(=O)Nc3ccc(Br)cc32)C2=C(O1)C(=O)CCC2 (stereo not drawn)	-3.3	0.2
COc1cc2c(c(OC)c1OC)-c1cc3c(cc1[C@H](OC(C)=O)[C@H]1COC(=O)[C@@H]1C2)OCO3	60.1*	2.6
O=C(c1ccc2nc(N3CCCCC3)sc2c1)N1CCC2(CC1)OCCO2	6.0	-0.9
CN1Cc2c(ccc3c2OCO3)C2C(O)Cc3cc4c(cc3C21)OCO4 (stereo not drawn)	72.1*	2.2
NCCC1COc2ccccc2O1 (stereo not drawn)	-2.2	·
CC(=O)OC[C@]12C[C@H](O)C(C)=C[C@H]1O[C@@H]1[C@H](O)[C@@H](OC(C)=O)[C@@]2(C)[C@]12CO2	118.7*	13.3*
CC(C)(C)c1nc2ccccc2c(=O)n1-c1ccc(F)cc1F	7.4	0.0
CNc1ccccc1C(=O)O	-6.5	0.2
Cc1ccc(S(=O)(=O)N2CCCCC2)cc1C(=O)Oc1cccc2cccnc12	-3.7	-0.6
C=C1[C@@H](C)[C@H]2[C@H](Cc3ccccc3)NC(=O)[C@]23OC(=O)/C=C\[C@H](O)CCC[C@@H](C)C/C=C/[C@H]3[C@@H]1O	38.9	29.7*
CO[C@H]1[C@H](O)[C@H](O[C@H]2CC[C@]3(C)C4CC[C@]5(C)C(C6=CC(=O)OC6)CC[C@]5(O)C4CC[C@@H]3C2)O[C@@H](C)[C@@H]1O (stereo partly drawn)	111.3*	0.7
Cc1ccc(NC(=O)c2cccc(OC(=O)N(C)c3ccccc3)c2)cc1C	0.4	-1.9
C/C=C(/C)C(=O)O[C@H]1C(C)=C2[C@H]([C@@H]1OC(=O)CCCCC)[C@@](C)(OC(C)=O)C[C@H](OC(=O)CCC)[C@@]1(O)[C@H]2OC(=O)[C@@]1(C)O	25.9	1.8
C[C@]12CC[C@H](O)C[C@H]1CCC1C2CC[C@]2(C)[C@@H](C3=CC(=O)OC3)[C@@H](O)C[C@]12O (stereo partly drawn)	30.1	0.3
SMILES	BJeLR viability	A1 inhib
Cc1ccc2[nH]cc(CC(C)N)c2c1 (stereo not drawn)	4.5	0.3
CCc1ccc(CN2CCN(Cc3ccc(CC)cc3)CC2)cc1	3.7	0.2
COc1cccc(OC)c1C1=NCC(=O)Nc2c1oc1ccc(Br)cc21	55.3*	3.4
CCC(C)N=Cc1c(O)[nH]c(=O)[nH]c1=O (stereo not drawn)	-1.8	0.1
CCCCc1nc2ccccc2c(=O)n1-c1ccc(C)cc1	-1.1	-0.7
CC(C)(C)c1cc(C=C(C#N)C#N)cc(Br)c1O	8.1	-1.4

Screening results deposited in PubChem BioAssay by Broad Institute.
